For 39 molecules, outcome and activation results are on record in PubChem BioAssay.

The source made the active and inactive calls.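 The calls were made as follows: active = membrane potential signal rise above negative control mean plus 3 SD in both duplicates, also active in the earlier TRPC4 screen; inactive = the rest.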

In the assay the target is Short transient receptor potential channel 6 (Mus musculus) (UniProt Q61143). The experiment in a line: TRPC6 opening by TRPC4 activator hits – cell-based, HEK293, membrane potential dye, duplicate, selectivity assay for TRPC4 activator project, confirmation (AID 434950).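 As to activation: 0% = buffer only wells and 100% = acetylcholine maximal-effect wells.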 To be noted: HEK293 TRPC6, membrane potential fluorescence, at 10 µM; activation: hits give high values; outcome: activation.
Chain of Short transient receptor potential channel 6 (Mus musculus) (Q61143 whole entry, looked up): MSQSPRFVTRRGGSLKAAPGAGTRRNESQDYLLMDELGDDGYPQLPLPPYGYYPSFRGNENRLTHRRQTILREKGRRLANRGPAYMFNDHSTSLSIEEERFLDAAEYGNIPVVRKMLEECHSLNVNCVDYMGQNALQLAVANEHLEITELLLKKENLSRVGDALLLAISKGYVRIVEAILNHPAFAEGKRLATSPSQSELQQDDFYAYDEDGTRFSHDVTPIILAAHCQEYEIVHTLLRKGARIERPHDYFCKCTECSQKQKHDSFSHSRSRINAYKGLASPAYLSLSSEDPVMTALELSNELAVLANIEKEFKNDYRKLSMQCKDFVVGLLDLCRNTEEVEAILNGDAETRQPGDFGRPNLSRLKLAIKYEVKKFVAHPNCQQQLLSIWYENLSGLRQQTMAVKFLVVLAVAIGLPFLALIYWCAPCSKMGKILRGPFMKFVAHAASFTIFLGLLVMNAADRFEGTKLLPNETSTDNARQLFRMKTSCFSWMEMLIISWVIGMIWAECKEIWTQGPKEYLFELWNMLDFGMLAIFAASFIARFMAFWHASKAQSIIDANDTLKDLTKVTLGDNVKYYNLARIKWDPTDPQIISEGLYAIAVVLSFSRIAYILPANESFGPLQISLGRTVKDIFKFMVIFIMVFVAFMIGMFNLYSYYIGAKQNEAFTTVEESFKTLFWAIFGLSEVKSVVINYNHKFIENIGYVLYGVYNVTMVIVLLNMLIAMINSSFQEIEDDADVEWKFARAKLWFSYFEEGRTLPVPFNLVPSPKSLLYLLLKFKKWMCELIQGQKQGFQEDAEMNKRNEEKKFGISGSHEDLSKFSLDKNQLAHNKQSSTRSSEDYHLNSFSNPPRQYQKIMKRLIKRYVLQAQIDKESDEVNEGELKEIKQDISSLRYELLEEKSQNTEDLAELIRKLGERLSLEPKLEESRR
With `COC(=O)c1ccccc1NC(=O)c1cnn2cccnc12`, the result was inactive.

With `Cc1cc(Cl)ccc1OC(C)C(=O)Nc1ccccc1N1CCOCC1` (centres undefined), the molecule was classed as inactive.

Regarding `CC(C(=O)c1ccc(Br)cc1)[n+]1cccc(NC(=O)c2ccccc2)c1` (centres undefined), the call was inactive.

As to `Cn1c(SCCOc2ccccc2F)nc2ccccc2c1=O`, the call was inactive.

On to `O=C(CN1CCCN(S(=O)(=O)c2ccc(F)cc2)CC1)Nc1ccccc1Br`, for which the call was inactive.

Turning to `Cc1c(CCOC(=O)c2ccccc2)sc[n+]1CC(=O)c1ccc(Br)cc1`, the call was inactive.

Turning to `Cc1c(N2C(=O)/C(=C/c3ccccc3)SC2=S)c(=O)n(-c2ccccc2)n1C`, the molecule was called inactive.

As for `CCOC(=O)Cc1csc(NC(=O)NC2(C(F)(F)F)Oc3cc(Cl)c(Cl)cc3O2)n1`, the result was inactive.

On to `CCCn1nc(C(=O)NC2CCCc3ccccc32)c2ccccc2c1=O` (centres undefined), for which the call was inactive.

In the case of `CCOC(=O)c1c(C)n(-c2ccc(C)cc2)c2ccc(OCC(O)CNCC3CCCO3)cc12` (centres undefined), the result was inactive.

In the case of `O=C(NCCCN1CCN(CCCNC(=O)c2cccc(Cl)c2)CC1)c1cccc(Cl)c1`, the molecule was called inactive.

Regarding `COC(=O)[C@@]12CCCCN1[C@H](c1ccc(-c3ccc(C(C)=O)cc3)cc1)[C@@H]1C(=O)N(C)C(=O)[C@@H]12`, the molecule was called inactive.

Regarding `Cc1ccc(CNC(=O)CSc2nc(=O)n3ccccc3n2)cc1`, the molecule was classed as inactive.

For the molecule `CCCCCCc1cc2cc(-c3nnc(-c4ccccc4O)o3)c(=O)oc2cc1O`, the call was inactive.

As for `CCCCN(C)CCNC(=O)C1CCCN(S(=O)(=O)c2cccc3nsnc23)C1` (centres undefined), the outcome was inactive.

For the molecule `Cc1cccc(NC(=O)CNC(=O)CN2C(=O)NC3(CCCCC3C)C2=O)c1C` (centres undefined), the outcome was inactive.

For the molecule `CC(C)c1ccc(OCc2ccc(C(=O)N3CCCC3)o2)cc1`, the result was inactive.

For the molecule `COc1ccc(-n2cc(CNCc3cnc4ccccn34)c(-c3cccc(F)c3)n2)cc1`, the molecule was classed as inactive.

For the molecule `COc1ccc(CCN2C(=S)N(C)C(=O)C2CC(=O)Nc2ccc(F)cc2)cc1` (centres undefined), the outcome was inactive.

Turning to `CCOC(=O)C1=NNC(C(=O)c2ccc(Cl)cc2)C1c1ccc(OC)cc1` (centres undefined), the result was inactive.

For the molecule `Cc1ccc(C(C)C)c(OCCCCN2CCNCC2)c1`, the outcome was inactive.

For `CCOC(=O)CSc1nc2ccccc2c(=O)n1C1CCCC1`, the molecule was classed as inactive.

Regarding `Clc1ccc(Cl)c(OCCCCN2CCNCC2)c1`, the outcome was inactive.

On to `COc1ccc(-c2cc(C(=O)N3CC(C)CC(C)C3)c3ccccc3n2)cc1` (centres undefined), for which the molecule was classed as inactive.

In the case of `Cn1c(N2CCC(C(N)=O)CC2)nc2c1c(=O)n(Cc1ccc(Br)cc1)c(=O)n2C`, the result was inactive.

Consider `OC1(c2ccc(Cl)cc2)CN(c2ccccc2)C2=[N+]1CCS2` (centres undefined), for which the activation was 38% (active).

Consider `CCN(CCCNC(=O)CCCOc1cc(=O)n(C)c2ccccc12)Cc1ccccc1`, for which the call was inactive.

Regarding `O=C(NN/C(=N/S(=O)(=O)c1ccc(Cl)cc1)c1ccccc1)c1cccc(Cl)c1`, the outcome was inactive.

On to `CCn1c2ccc(F)cc2c2nnc(NN)nc21`, for which the call was inactive.

Consider `CCN(CC)CCOCCOc1ccc(Cl)c2ccccc12`, for which the call was inactive.

`O=C(NCCCN1CCCC1=O)c1ccc(CNS(=O)(=O)c2ccc(F)cc2)cc1`: the outcome was inactive.

Take `Cc1noc(C)c1COC(=O)[C@@H](NC(=O)c1ccccc1Cl)C(C)C`: the molecule was classed as inactive.

Regarding `C/C=C/Cn1c(SCCCc2ccccc2)nc2c1c(=O)[nH]c(=O)n2C`, the result was inactive.

As for `O=[N+]([O-])c1ccc2c(c1)C=C1CCCCC1(N1CCCC1)O2` (centres undefined), the molecule was called inactive.

For `COc1ccc(CCn2c(=S)[nH]c3cc(C(=O)N4CCOCC4)ccc3c2=O)cc1OC`, the molecule was called inactive.

For `CN(C)CCCCOc1cccc(Br)c1`, the molecule was called inactive.

`CC1=CC(=O)C(C(C)C)=C/C1=N/OS(=O)(=O)c1ccccc1`: the molecule was called inactive.

As for `O=C1CC(NS(=O)(=O)c2cccs2)CN1c1ccccc1` (centres undefined), the result was inactive.

`OCCNCc1cc(Br)ccc1OCc1ccccc1`: the result was inactive.
